Sampled rows, rich in hits. Any-hit rate of the full collection: about 27%.
Pyk2 oligo antag – Pyk2 (human) oligomerization antagonism; 99,000 compounds, 0.83% hits; Q293 cells, Pyk2 FERM NanoBiT luminescence; hits give low values; AID 1347419; z-score (the deposit names both 25 µM and 10 µM);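 active = Z-score of -3 or lower, scaled per plate to the spread of control and sample wells; inactive = z-score above -3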;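 note: negative z-score means lost luminescence so less FERM oligomerization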
CYP2C19 act – increases human CYP2C19 enzyme activity | 96,000 tested, under 10 active | recombinant CYP2C19, luciferin-H EGE luminescence; hits give high values; 0 = fully inhibited enzyme, 1 = untreated enzyme | P33261 | activation factor at 5 µM;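 active = activation factor of at least 2 at 5 µM in the primary screen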;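 note: 0 = wells with 2.5 mM tranylcypromine and 1 = vehicle-only wells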
Cav3 T inh – blocks human Cav3.2 T-type calcium channel; O95180; Cav3.2-expressing cells, Fluo-4 calcium fluorescence FDSS; hits give low values; B-score at 10 µM; 100,000 compounds, 4% hits; AID 449739;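 active = single-dose well whose peak fluorescence ratio is a statistical outlier from its plate by either plate-standardised score or position-corrected B-score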
CYP2C19 inhib – inhibitors of human CYP2C19. AID 778. CYP2C19 Supersomes, luciferin-H EGE luminescence, 30 min. 96,000 compounds, 21% hits. P33261. inhibition, % at 5 µM;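 active = CYP2C19 inhibition above a set limit at 5 µM in the primary screen, cut at about 50% in these data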;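 note: plate controls were negative control wells for no effect and 2.5 mM tranylcypromine positive control for full effect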
CYP2C9 act – activators of human CYP2C9 | 96,000 compounds, 1.4% hits | recombinant CYP2C9, luciferin-H conversion, luminescence; hits give high values; factor 1 = untreated enzyme, 0 = blocked | P11712 | activation factor at 5 µM;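 active = activation factor of 2 or more for CYP2C9 at a 5 µM dose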;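 note: 0 = sulfaphenazole-blocked wells and 1 = vehicle-only wells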
CYP2C9 inh – human CYP2C9 inhibition; 96,000 compounds, 20% hits; CYP2C9 Supersomes, luciferin-H conversion, luminescence; inhibition, % at 5 µM; P11712;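 active = blocking of liver enzyme CYP2C9 beyond about 50% at 5 µM, limit read from the data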
The depositor's hits bear a star; · = no result given.

SMILES | Pyk2 oligo antag | CYP2C19 act | Cav3 T inh | CYP2C19 inhib | CYP2C9 act | CYP2C9 inh
CCOC(=O)CSc1nc(N)c(C#N)c(-c2cccs2)c1C#N | -1.3 | 0.9 | 0.41 | 9 | 0.8 | 20
Cc1nn(Cc2ccc(Cl)cc2Cl)c(C)c1NC(=O)c1nn(C)cc1Cl | -0.87 | 0.9 | 0.1 | 6 | 1.2 | -18
O=C(NCC1CCCCC1)C1CCCN(C(=O)NC2CCCCC2)C1 (centres undefined) | 1.1 | 0.9 | 0.77 | 6 | 0.8 | 16
O=C(CN1CCN(S(=O)(=O)c2ccccc2)CC1)Nc1ccc2c(c1)OCO2 | 0.12 | 0.5 | -0.41 | 49 | 0.7 | 29
C/C(N)=C(/C#N)C(=O)CSc1nnc(SCc2ccc(Cl)cc2)s1 | -1.7 | 0.7 | -0.54 | 31 | 0.3 | 71*
O=C(NNC(=O)c1ccccc1-n1cccc1)c1ccc(Cl)c(Cl)c1 | -0.19 | 0.5 | 0.51 | 50* | 1.5 | -49
CC(C)OC(=O)c1c(F)c(F)c(N2CCOCC2)c(F)c1F | -0.85 | 0.5 | -0.88 | 51* | 1 | -2
CN(C)S(=O)(=O)NCc1ccc2c(c1)OCO2 | 0.78 | 0.3 | 0.11 | 69* | 0.7 | 30
CCn1nnc(-c2ccccc2NC(=O)c2cnccn2)n1 | -0.11 | · | 1.1 | · | · | ·
COc1ccc(OC)c(N2C(=O)C(Cl)=C(N3CCOCC3)C2=O)c1 | -0.35 | 0.4 | 0.35 | 60* | 0.8 | 22
COC(=O)C1=C(N)OC2=C(C(=O)CC(C)(C)C2)C1c1ccoc1 (centres undefined) | 0.23 | 0.5 | 0.0041 | 47 | 0.5 | 55*
CCOC(=O)CCSc1nc(C)c2cc(C)ccc2n1 | 1.6 | 0.2 | -2 | 78* | 0.4 | 58*
CCCCN(C(=O)Cn1nnc2ccccc21)C(C(=O)NCCOC)c1cccs1 (centres undefined) | -0.3 | · | 0.55 | · | · | ·
Cc1ccc(C(C)C)c(Oc2nnnn2-c2ccccc2)c1 | -2.8 | 0.1 | -1.8 | 91* | 0.2 | 76*
O=C(NNc1nc2ccccc2s1)c1ccc(F)cc1 | 0.01 | · | · | · | · | ·
COc1ccc(N2CCN(Cc3nc(N)nc(Nc4ccccc4OC)n3)CC2)cc1 | -0.18 | 0.8 | -1.2 | 18 | 0.8 | 18
COc1ccc(CCC(=O)Nc2ccc(-c3noc(-c4ccc(OC)c(OC)c4)n3)cc2)cc1 | 1.4 | 0.8 | 0.45 | 16 | 0.3 | 69*
O=C1/C(=C/c2cccnc2)Oc2cc(OS(=O)(=O)c3ccc(F)cc3)ccc21 | -2.7 | 0.6 | 0.015 | 45 | 0.2 | 84*
CCOc1ccc(CCNC(=O)c2oc3c(c2C)-c2[nH]ncc2CC3)cc1OCC | · | 1 | 1 | 3 | 0.8 | 21
CCOc1cccc(=O)c2c(C)oc(C)c12 | 0.7 | 0.8 | -1 | 22 | 0 | 95*
Cc1[nH]c2ccccc2c1/C=N/Nc1ccc([N+](=O)[O-])cc1S(=O)(=O)Nc1ccc(Cl)cc1 | -3.4* | 1.1 | -0.2 | -8 | 0.8 | 22
O=C(COC(=O)C1CC(=O)N(C2CCCCC2)C1)c1ccc(F)cc1 (centres undefined) | · | 0.9 | -0.12 | 8 | 1 | 4
Cc1cccc(C)c1NC(=O)COC(=O)c1nonc1N | 1.1 | 0.7 | 0.33 | 26 | 1.1 | -12
COc1cccc(/C=N/NC(=O)c2csc(-n3nc(C)cc3C(F)(F)F)n2)c1 | -0.9 | 0.7 | -0.36 | 26 | 0.9 | 12
CCn1c(SCc2nc3ccccc3[nH]2)nnc1-c1ccncc1 | 1.3 | 0.1 | 0.49 | 93* | 0.8 | 20
CC(=O)N1CCc2cc(Br)cc(S(=O)(=O)N3CCN(C(=O)c4ccco4)CC3)c21 | 1.6 | 0.7 | 0.18 | 28 | 0.4 | 59*
O=C(ON=C1CCN(S(=O)(=O)c2ccccc2)CC1)c1ccc(F)cc1 | 0.83 | · | -0.34 | · | · | ·
COc1ccc(C(=O)N2CCCC2)cc1 | 0.23 | 1 | 0.44 | 3 | 1 | -5

From PubChem
